# Source: ChEMBL document CHEMBL3988442, “University of Dundee, Small-Polar-MMV Screening Library” (2021)
# Hit rate of the full screen: of about 53,000 compounds, about 900 (1.7%) showed an effect of 50% or more. The list comes from a sample in which strong results are over-represented; it also holds similar structures and randomly drawn compounds.
# Test system: Mycobacterium tuberculosis
# Experiment: Cornell - Phenotypic assay to identify agents that inhibit growth of Mycobacterium tuberculosis
# Assay type: functional
# Parameters: scale not given: direction of the effect not stated beside the values
# Conditions: 10 mM as filed; unlikely as a test dose
row,Structure (SMILES),Percent Effect
1,CNc1cc(N2CCCC2CNCc2ccc(C)o2)ncn1 (stereo not given),-46.19%
2,CN1CCCC1c1cncc(C(=O)NCCN2CCCCC2)n1 (stereo not given),5.104%
3,CC(N)Cc1ccccc1Sc1ccc(O)cc1.CC(N)Cc1ccccc1Sc1ccc(O)cc1.O=C(O)C(=O)O (stereo not given),102.6%
4,O=C(NCc1ccc(OCC2CC2)nc1)C1COc2ccccc2O1 (stereo not given),16.73%
5,Cc1nc(Nc2nncs2)cc(C2CCCN2C)n1 (stereo not given),-51.01%
6,Fc1cccc(N2C[C@H]3CCN(c4cccnc4)C[C@H]3C2)c1.O=C(O)C(F)(F)F,50.35%
7,COc1ccc(C(C)NCCc2ccc(NC(C)=O)cc2)cc1F (stereo not given),-10.02%
8,CN(C(=O)c1ccon1)[C@@H]1CCC[C@@H](Oc2ccccc2)[C@@H]1O,-13.46%
9,Cc1cc(C)nc(C2CCCN2C(=O)c2cnccn2)n1 (stereo not given),-1.129%
10,Cc1csc(C(C)(C)NCCOc2ccc(CC#N)cc2)n1,-14.48%
11,CCn1nc(C)c2c1cnn2CC(=O)N1CCN(C)CC1,13.07%
12,COc1ccncc1NCc1cscn1,26.83%
13,COCCN1C(=O)[C@H]2CC[C@@H]1CN(Cc1nnc(C3CC3)o1)C2,-7.325%
14,Cn1ccc(C(=O)Nc2nccn2Cc2ccccc2Cl)cc1=O,51.57%
15,CCOc1ccccc1C(=O)NCCC(O)c1ccoc1 (stereo not given),22.79%
16,O=C(Nc1ccccc1OCc1ccccn1)NC1CCOCC1,30.18%
17,CC(C)c1ncncc1C(=O)N1CCN(Cc2ccsc2)CC1,5.12%
18,Cc1ccc(CSc2nc(N)cc(NCCC(=O)N3CCCC3)n2)cc1,88.28%
19,CC1CCCCN1C(=O)c1ccc(=O)[nH]n1 (stereo not given),-37.74%
20,COCCC(C)NC(=O)c1cc(Br)c2c(c1)OCCO2 (stereo not given),13.03%
21,Cn1cc(CN2CCOC3(CCCN(c4cccc(F)c4)C3)C2)cn1.O=C(O)C(F)(F)F.O=C(O)C(F)(F)F (stereo not given),-3.324%
22,Cc1ccc(-c2cc(C(=O)NC(C)C(=O)N3CCCCC3)on2)cc1 (stereo not given),17.57%
23,CCc1nc(C2CCCN2C(=O)c2csc(COC)n2)no1 (stereo not given),-20.84%
24,COc1ccc(-c2nc(CN3CC(n4cccn4)C3)no2)cc1,15.06%
25,O=C(NCCCn1ccnc1)N1CCN(c2cccs2)CC1,78.28%

row,Structure (SMILES),Percent Effect
1,Cc1cccnc1CCNCC1(O)CCCN(CC2CCCCC2)C1=O (stereo not given),-24.48%
2,O=C(CCSc1ccc2c(c1)OCCO2)NCC1CCS(=O)(=O)C1 (stereo not given),-7.695%
3,CC1CCCCN1C(=O)COc1nc(Cc2ccc(F)cc2)no1 (stereo not given),-36.23%
4,CCN(CC)C(=O)Nc1ccc(N2CCSCC2)cc1C,107.3%
5,CN(C)C1COC2(CCN(Cc3ccncc3)CC2)C1 (stereo not given),9.126%
6,CCc1cnc(CN(C)C2CCN(Cc3nnc(C4CC4)n3C)C2)o1 (stereo not given),31.65%
7,Cc1ccoc1-c1nnc(CNCCn2cccn2)o1,-13.89%
8,Cc1ncc(S(=O)(=O)Nc2ccnn2C2CCCCC2)[nH]1,106.2%
9,CC(=O)N[C@H]1CN(S(=O)(=O)N(C)Cc2ccccc2)C[C@@H]1C1CC1,14.84%
10,O=C(NC[C@]1(O)CCN(Cc2ccccc2F)C[C@H]1O)c1c[nH]cn1,-15.39%
11,O=C(Nc1ccccn1)C1CCN(C(=O)COc2ccccc2F)C1 (stereo not given),-42.88%
12,O=C(c1ccno1)N1CCn2cc(CN3CCCCC3)nc2C1,6.548%
13,CN(C)CCN1C(=O)CCC12CCN(C(=O)c1cccnc1)CC2.O=C(O)C(F)(F)F.O=C(O)C(F)(F)F,1.557%
14,Cc1cc(C)nc(N2Cc3cnn(Cc4ccc(F)cc4)c3C2)n1,1.875%
15,COc1cccc(C(C)N2CCN(S(C)(=O)=O)CC2)c1 (stereo not given),-32.99%
16,COc1ccc(F)cc1CN(CC(N)=O)C(C)C,-0.4736%
17,COc1ccc(CNc2ncc(-c3cc(C)no3)c(C(C)C)n2)cc1,36.58%
18,Cc1cnn(CC2CCCN2Cc2nnc(C(C)C)o2)c1 (stereo not given),-69.76%
19,CC(C)CN1C(=O)C2(CCN(Cc3nccs3)C2)c2ccccc21.O=C(O)C(F)(F)F (stereo not given),25.63%
20,O=C(O)C(F)(F)F.c1cncc(C2CC3(CCN(c4cnccn4)CC3)c3ccccc32)c1 (stereo not given),50.88%
21,COCc1nc2cc(NCc3ccncc3)ccc2o1,39.69%
22,Cc1cc2c(cc1Cl)C=CC1(CCN(CC(=O)N3CCOCC3)CC1)O2,-15.66%
23,Cc1nc(N2CCCC2)nc(C)c1NS(C)(=O)=O,7.192%
24,Cc1nc(C)n(CC2CCCN2CCCc2nc3ccccc3o2)n1 (stereo not given),0.1227%
25,COc1ccc(NC2CCCN(Cc3cnc(N(C)C)s3)C2)cc1OC (stereo not given),55.76%

row,Structure (SMILES),Percent Effect
1,Cc1cc(-n2cncn2)n2ncnc2n1,64.26%
2,O=C(CN(Cc1ccccc1)CC1CCOCC1)Nc1nccs1,42.61%
3,COc1ccc2c(ccn2CC(=O)N2CCCC2Cn2cccn2)c1 (stereo not given),24.26%
4,CC(=O)N1CCCC(c2ccnc(N(C)C)n2)C1 (stereo not given),-19.51%
5,COCCNc1ncc(-c2cc(C)no2)c(-c2ccco2)n1,-34.06%
6,Cc1nc(C)c(C(=O)N2CCc3nnc(C4CCCN4C)n3CC2)s1 (stereo not given),53.89%
7,Cn1cnnc1S(=O)(=O)C1CCN(S(=O)(=O)c2ccc(Cl)s2)CC1,6.004%
8,Cc1nnc(N(CCC#N)CCC#N)s1,53.32%
9,O=C1CN([C@@H]2CC[C@@H](NS(=O)(=O)c3ccccc3F)[C@H]2O)CCN1,-3.18%
10,Cc1cccc(CN2CCN(C(=O)c3cc(C4CC4)[nH]n3)CC2)c1,63.11%
11,O=C(CCc1ccco1)N1CCC(Nc2cccnn2)CC1,-37.65%
12,CCn1ccnc1CN1CCN(C(C)C(=O)N2CCCC2)CC1 (stereo not given),-13%
13,COc1ccc(CC(=O)Nc2c(C)nc(N3CCCC3)nc2C)cc1,59.35%
14,O=C(c1cc(-c2ccn(CC3CC3)n2)n2ccccc12)N1CCOCC1,96.99%
15,CC(C)(O)C1CCN(C(=O)Nc2nc(-c3ccccc3)ns2)CC1,105.1%
16,Cc1cccnc1NC(=O)CC1(Cn2cnnn2)CCCCC1,1.711%
17,Fc1ccccc1NCc1nc2n(n1)CCCCC2,6.356%
18,O=C(c1cnc(O)c(Cl)c1)N1CCCC(c2nccs2)C1 (stereo not given),-10.54%
19,CCCc1nc(N2CCN(CC)CC2)c2c(n1)c(C)nn2CC,19.74%
20,CC(C)COCCCNC(=O)c1cccnc1N1CCOCC1,3.314%
21,Cc1noc(C)c1S(=O)(=O)N1CCc2nc(C3CCNCC3)ncc2C1.Cl,6.846%
22,Cc1ccccc1N1CCN(c2cc(N(C)C)ncn2)C(C)C1 (stereo not given),75.02%
23,COc1cc(C(=O)Nc2c(C)noc2C)ccc1C,19.94%
24,Cn1nccc1-c1cncc(C2CCCN(S(C)(=O)=O)C2)n1 (stereo not given),20.84%
25,CN(Cc1ccco1)[C@@H]1CN(Cc2cccs2)C[C@@H]2CCCO[C@@H]21.O=C(O)C(F)(F)F.O=C(O)C(F)(F)F,3.22%

row,Structure (SMILES),Percent Effect
1,CCCc1nc(NC2(COC)CCCC2)c2cnn(C)c2n1,21.48%
2,CN(C)C(=O)[C@@H]1CCO[C@@H]2CCN(Cc3ccccc3)C[C@@H]21.O=C(O)C(F)(F)F,104.8%
3,O=C(c1nnn(-c2ccc(C(F)(F)F)cc2)n1)N1CC(O)C1,30.38%
4,CCOc1cc(CN(C)CCCC#N)ccc1OC(F)F,7.532%
5,O=C(NCCS(=O)(=O)N1CCN(c2ncccn2)CC1)C1CC1,-28.73%
6,COc1nccnc1-c1cccc(-c2ccn(CC3COCCO3)n2)c1 (stereo not given),14.38%
7,Cc1cc(C)n(CC2CN(Cc3cccc(C#N)c3)CCO2)n1 (stereo not given),14.78%
8,CC(NC(=O)OC(C)(C)C)c1nnc(S(=O)(=O)Cc2ccc(Cl)cc2)o1 (stereo not given),103.3%
9,Cn1ncc2c(NCCOCc3ccccc3)nc(C3CCCC3)nc21,58.05%
10,CCCc1cc(=O)n(CC(=O)NC(C)C)c(-n2nc(C)cc2C)n1,19.53%
11,COc1c(Br)c(C(=O)NC2CC2)nn1C,20.51%
12,CC(C(=O)Nc1ccccc1Sc1ccccc1)S(C)(=O)=O (stereo not given),13.38%
13,C=Cn1ncc(CN2C[C@@H]3CCCN3C[C@@H]2CCSC)c1C,-11.11%
14,CC1c2ncc(COCC3CC3)n2CCN1C(=O)c1ccn(C)n1 (stereo not given),14.69%
15,CN(Cc1nc(C(F)(F)F)cs1)C(=O)CCc1ccccn1,3.481%
16,Cc1ccc(-n2cnnn2)cc1NCC(=O)Nc1cc(F)ccc1F,11.17%
17,COc1cc(Oc2cnc3ccccc3n2)ccc1CN1CCCC1,89.59%
18,COc1ccc(C(=O)NCCC(N)=O)c(I)c1,-0.6619%
19,O=C(c1cc(C2CC2)[nH]n1)N1CCN(Cc2ccccc2)CC1,7.865%
20,O=C(CCn1cccn1)N1CC[C@@H](c2ccc3ccccc3c2)[C@H](O)C1,-1.48%
21,CCc1cn[nH]c1C1CCN(c2cc(C)c3ccc(OC)cc3n2)CC1,2.528%
22,CCCOC1CCCN(Cc2nc(-c3ccc(F)cc3F)oc2C)C1 (stereo not given),18.51%
23,Fc1ccc(C2(CNC3=NCCN3)CCCC2)cc1.I,20.05%
24,Cc1cccc(NC2CCN(C(=O)Nc3cc(C)on3)CC2)n1,-41.3%
25,CN(CC(=O)Nc1cccc(F)c1)Cc1nc(N)nc(N(C)C)n1,30.17%
